Results taken from PubChem BioAssay AID1159580 (chemical genetic matrix, 2015).
Hit rate of the full screen: of about 5,500 compounds, about 2,000 (36%) were called active. Inconclusive results (about 18%) are left out. Cut-off read from the data, not from the text of the source: active = normalized growth mostly below about 0.91 (no sharp cut-off); inconclusive = no clear call, values can overlap the other calls; inactive = mostly above about 0.92. This is one part of the list.

Assay: chemical genetic growth profiling, strain panel (AID 1159580);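 note: tested at 20 µM; growth read once vehicle control cultures reached saturation at 30 °C; 1 = growth at the plate median or of vehicle wells; lower values mean less growth of the strain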
Conditions: growth OD

Measured: normalized growth

O=C(O)CCCCC1SCC2NC(=O)NC21 (centres undefined)
inactive: S. cerevisiae deletion strains, locus YJL187C, strain SWE1, hits give low values 0.991 | S. cerevisiae deletion strains, locus YJR043C, strain POL32, hits give low values 0.971 | S. cerevisiae deletion strains, locus YJR066W, strain TOR1, hits give low values 0.983 | S. cerevisiae deletion strains, locus YKL009W, strain mrt4, hits give low values 0.994 | S. cerevisiae deletion strains, locus YKL068W, hits give low values 1.01 | S. cerevisiae deletion strains, locus YKL085W, strain MDH1 (second series), hits give low values 1.01 | S. cerevisiae deletion strains, locus YKL085W, strain MDH1, hits give low values 1.01 | S. cerevisiae deletion strains, locus YKL160W, strain elf1, hits give low values 1 | S. cerevisiae deletion strains, locus YKL190W, strain CNB1, hits give low values 1.03 | S. cerevisiae deletion strains, locus YKR001C, strain vps1, hits give low values 1 | S. cerevisiae deletion strains, locus YKR026C, strain gcn3, hits give low values 0.982 | S. cerevisiae deletion strains, locus YKR091W, strain srl3, hits give low values 0.992 | S. cerevisiae deletion strains, locus YLL001W, strain dnm1, hits give low values 0.989 | S. cerevisiae deletion strains, locus YLL026W, hits give low values 0.982 | S. cerevisiae deletion strains, locus YLL041C, strain sdh2, hits give low values 0.977 | S. cerevisiae deletion strains, locus YLR027C, strain aat2, hits give low values 0.994 | S. cerevisiae deletion strains, locus YLR039C, strain RIC1, hits give low values 1.06 | S. cerevisiae deletion strains, locus YLR058C, strain SHM2, hits give low values 1.01 | S. cerevisiae deletion strains, locus YLR102C, strain apc9, hits give low values 0.998 | S. cerevisiae deletion strains, locus YLR113W, strain HOG1, hits give low values 0.991 | S. cerevisiae deletion strains, locus YLR221C, strain rsa3, hits give low values 1.01 | S. cerevisiae deletion strains, locus YLR258W, strain gsy2, hits give low values 0.995 | S. cerevisiae deletion strains, locus YLR262C, strain YPT6 (second series), hits give low values 0.992 | S. cerevisiae deletion strains, locus YLR262C, strain YPT6, hits give low values 1.02 | S. cerevisiae deletion strains, locus YLR268W, strain sec22, hits give low values 0.99 | S. cerevisiae deletion strains, locus YLR320W, strain mms22, hits give low values 0.999 | S. cerevisiae deletion strains, locus YLR330W, strain CHS5, hits give low values 1.01 | S. cerevisiae deletion strains, locus YLR342W, strain FKS1 (second series), hits give low values 1 | S. cerevisiae deletion strains, locus YLR342W, strain FKS1, hits give low values 0.972 | S. cerevisiae deletion strains, locus YLR357W, strain rsc2, hits give low values 0.962 | S. cerevisiae deletion strains, locus YLR370C, strain arc18, hits give low values 0.998 | S. cerevisiae deletion strains, locus YLR371W, strain rom2, hits give low values 1.02 | S. cerevisiae deletion strains, locus YLR384C, strain iki3, hits give low values 0.985 | S. cerevisiae deletion strains, locus YLR418C, strain cdc73, hits give low values 1.02 | S. cerevisiae deletion strains, locus YML016C, strain PPZ1, hits give low values 1.01 | S. cerevisiae deletion strains, locus YML032C, strain rad52, hits give low values 0.983 | S. cerevisiae deletion strains, locus YML120C, strain ndi1, hits give low values 0.976 | S. cerevisiae deletion strains, locus YML124C, strain tub3, hits give low values 0.996 | S. cerevisiae deletion strains, locus YMR058W, strain fet3, hits give low values 0.984 | S. cerevisiae deletion strains, locus YMR078C, strain ctf18, hits give low values 1.02 | S. cerevisiae deletion strains, locus YMR125W, strain sto1, hits give low values 0.989 | S. cerevisiae deletion strains, locus YMR129W, hits give low values 0.997 | S. cerevisiae deletion strains, locus YMR205C, strain PFK2, hits give low values 1 | S. cerevisiae deletion strains, locus YMR223W, strain ubp8, hits give low values 1 | S. cerevisiae deletion strains, locus YMR231W, strain pep5, hits give low values 0.997 | S. cerevisiae deletion strains, locus YMR307W, strain GAS1, hits give low values 1.01 | S. cerevisiae deletion strains, locus YNL067W, strain RPL9B, hits give low values 1 | S. cerevisiae deletion strains, locus YNL071W, strain lat1, hits give low values 0.979 | S. cerevisiae deletion strains, locus YNL183C, strain NPR1, hits give low values 0.984 | S. cerevisiae deletion strains, locus YNL209W, strain ssb2, hits give low values 0.995 | S. cerevisiae deletion strains, locus YNL233W, strain BNI4, hits give low values 0.99 | S. cerevisiae deletion strains, locus YNL248C, strain rpa49, hits give low values 0.982 | S. cerevisiae deletion strains, locus YNL250W, strain rad50, hits give low values 1.01 | S. cerevisiae deletion strains, locus YNL271C, strain bni1, hits give low values 0.996 | S. cerevisiae deletion strains, locus YNL298W, strain CLA4, hits give low values 1 | S. cerevisiae deletion strains, locus YNL307C, strain MCK1, hits give low values 0.997 | S. cerevisiae deletion strains, locus YNL322C, strain KRE1 (second series), hits give low values 0.973 | S. cerevisiae deletion strains, locus YNR049C, strain mso1, hits give low values 0.978 | S. cerevisiae deletion strains, locus YNR052C, strain pop2, hits give low values 0.996 | S. cerevisiae deletion strains, locus YOL006C, strain TOP1, hits give low values 1.09 | S. cerevisiae deletion strains, locus YOL012C, strain htz1 1.05 | S. cerevisiae deletion strains, locus YOL147C, strain pex11, hits give low values 1 | S. cerevisiae deletion strains, locus YOR001W, strain rrp6, hits give low values 0.987 | S. cerevisiae deletion strains, locus YOR061W, strain CKA2, hits give low values 1 | S. cerevisiae deletion strains, locus YOR069W, strain VPS5, hits give low values 1.01 | S. cerevisiae deletion strains, locus YOR070C, strain gyp1, hits give low values 1 | S. cerevisiae deletion strains, locus YOR080W, strain dia2, hits give low values 0.978 | S. cerevisiae deletion strains, locus YOR083W, strain WHI5, hits give low values 0.992 | S. cerevisiae deletion strains, locus YOR106W, strain vam3, hits give low values 0.975 | S. cerevisiae deletion strains, locus YOR136W, strain idh2, hits give low values 0.986 | S. cerevisiae deletion strains, locus YOR144C, strain elg1, hits give low values 0.988 | S. cerevisiae deletion strains, locus YOR184W, strain ser1, hits give low values 0.956 | S. cerevisiae deletion strains, locus YOR231W, strain MKK1, hits give low values 1.01 | S. cerevisiae deletion strains, locus YOR265W, strain rbl2, hits give low values 1.01 | S. cerevisiae deletion strains, locus YOR270C, strain vph1, hits give low values 1.01 | S. cerevisiae deletion strains, locus YOR290C, strain snf2, hits give low values 0.977 | S. cerevisiae deletion strains, locus YOR316C, strain cot1, hits give low values 1 | S. cerevisiae deletion strains, locus YPL051W, strain arl3, hits give low values 1.01 | S. cerevisiae deletion strains, locus YPL078C, strain atp4, hits give low values 0.955 | S. cerevisiae deletion strains, locus YPL106C, strain sse1, hits give low values 0.994 | S. cerevisiae deletion strains, locus YPL240C, strain hsp82, hits give low values 0.98 | S. cerevisiae deletion strains, locus YPL241C, strain CIN2, hits give low values 1.01 | S. cerevisiae deletion strains, locus YPL256C, strain CLN2, hits give low values 1 | S. cerevisiae deletion strains, locus YPR119W, strain clb2, hits give low values 0.992 | S. cerevisiae deletion strains, locus YPR141C, strain kar3, hits give low values 1.01 | S. cerevisiae deletion strains, locus YPR163C, strain tif3, hits give low values 1.01 | S. cerevisiae deletion strains, locus YPR167C, strain met16, hits give low values 1 | S. cerevisiae deletion strains, strain wtn01, hits give low values 0.992 | S. cerevisiae strains, strain wild type, hits give low values 1.01
